# This is a sample that favours compounds with a hit; in the whole collection about 3.4% have one here.
# GPR151 ag – activators of human GPR151; Q8TDV0; PathHunter beta-arrestin GPR151 cells, luminescence; activation, % at 11.2 µM; 1% of 650,000 active; AID 1508602; in the data active = activation above about 4.9%
# FBW7 act – human FBW7 E3 ligase activation, primary screen. normalized activity (activation), % at 26.1 µM. AlphaScreen FBW7–phospho-cyclin E peptide binding, activator screen. 0.13% of 650,000 active. Q969H0; in the data active = normalized activity above about 1.9%;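 also: purified mutant Fbw7 with reduced substrate affinity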
# MITF primary – blocks human microphthalmia-associated transcription factor. O75030. AlphaScreen MITF homodimerization, bead proximity signal. inhibition, % at 2.6 µM. 0.91% of 650,000 active; in the data active = inhibition above about 50%
# Target sequence (O75030 whole entry, looked up): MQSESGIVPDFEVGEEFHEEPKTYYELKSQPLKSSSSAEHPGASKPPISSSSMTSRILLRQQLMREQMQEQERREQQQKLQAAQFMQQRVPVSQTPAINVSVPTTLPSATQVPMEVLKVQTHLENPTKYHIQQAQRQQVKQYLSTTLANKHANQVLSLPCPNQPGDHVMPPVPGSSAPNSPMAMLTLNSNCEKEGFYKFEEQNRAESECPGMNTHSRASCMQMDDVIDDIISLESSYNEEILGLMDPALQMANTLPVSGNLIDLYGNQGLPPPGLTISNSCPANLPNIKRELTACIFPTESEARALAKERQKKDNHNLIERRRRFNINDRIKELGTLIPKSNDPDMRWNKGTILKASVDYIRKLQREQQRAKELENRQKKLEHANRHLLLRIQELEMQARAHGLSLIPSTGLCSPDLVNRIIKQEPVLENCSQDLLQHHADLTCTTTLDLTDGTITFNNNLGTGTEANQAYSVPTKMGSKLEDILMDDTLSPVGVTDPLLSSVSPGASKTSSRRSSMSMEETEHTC
# TEAD-YAP block – TEAD-YAP interaction inhibition. 1.4% of 640,000 active. HEK-TIYL cells, TEAD-Gal4/YAP UAS-luciferase luminescence. inhibition, % at 9.12 µM; in the data active = inhibition above about 32%
# Numbers stand for hits; . = inactive; / = not tested or not shown.
SMILES,GPR151 ag,FBW7 act,MITF primary,TEAD-YAP block
CC(=O)Nc1cccc(NC(=O)CSc2ccc(-c3ccccc3)nn2)c1,.,.,.,.
CCC(=O)NNC(=O)CSc1nc2c(C)ccc(C)c2cc1CC,.,.,.,.
CN(C)CCCSC(=N)N,.,.,.,/
COC(=O)c1cc(CNC(=O)c2ccc(C(C)(C)C)cc2)cc(NC(=O)Cn2cccn2)c1,.,.,.,.
CC1Cc2cc(-c3cc(CC(=O)NCc4cccnc4)no3)ccc2O1 (stereo not drawn),.,.,.,34
Nc1sc2c(c1C(=O)NCc1ccco1)CCCC2,.,.,.,.
Cc1cc(C(=O)CSc2nnc(N)s2)c(C)n1Cc1cccs1,.,.,.,58
Cc1cccc(OC(=O)c2cc(S(=O)(=O)N(C)C)ccc2N2CCCC2)c1,.,.,.,.
Fc1ccccc1N=c1oc2ccccc2cc1-c1nc2ccccc2[nH]1,.,.,.,40
CSc1nnc(NC(=O)c2ccccc2Cl)s1,.,.,.,39
O=S(=O)(c1ccccc1)N1CCN(Cc2ccco2)CC1,.,.,.,.
O=C1C(Cl)=C(NCCN2CCCCC2)C(=O)c2ccccc21,.,.,.,41
NNC(=O)c1cncn1-c1ccccc1,.,.,.,37
O=C1N=C(N2CCCCC2)S/C1=C\c1ccco1,.,.,.,.
COc1ccc(CCNS(=O)(=O)c2c(C)n(C)c(=O)n(C)c2=O)cc1OC,.,.,.,.
CCc1ccc(NC(=O)Nc2nnc(N3CCCC3)s2)cc1,.,.,.,.
O=C(/C=C/Nc1ccc(O)cc1)c1ccc(Cl)cc1,.,.,.,.
COC(=O)c1c(NC(=O)CSc2nnc3cc(C)c4ccccc4n23)sc2c1CCC(C)C2 (stereo not drawn),.,.,.,.
CCOc1ccc(OCc2cccc(C(=O)OC)c2)cc1,.,.,.,85
COc1cc(/C=C2/C=C(c3ccc(C)cc3)OC2=O)ccc1O,.,.,.,65
CC[n+]1ccccc1/C=C/c1ccc(N(C)C)cc1,.,.,.,47
CCN(CC)C(=O)Sc1nc2ccccc2s1,.,.,.,43.8
COc1ccc(COC(=O)C2=C(C)NC3=C(C(=O)CC(C)(C)C3)C2c2ccc(-c3ccccc3)cc2)cc1 (stereo not drawn),.,.,.,.
Cc1ccc(OCC(=O)NCCN(C)C)c(C)c1,.,.,.,.
CCN(CC)C(=O)c1oc2ccc(S(=O)(=O)N3CC(C)CC(C)C3)cc2c1C (stereo not drawn),.,.,.,40.3
SMILES,GPR151 ag,FBW7 act,MITF primary,TEAD-YAP block
Cc1c(C(=O)N2CCC(Cc3ccccc3)CC2)sc2ncn(Cc3ccccc3Cl)c(=O)c12,.,.,.,.
CN(Cc1ccccc1)C1CCN(Cc2ccccn2)CC1,.,.,.,.
CC1CCCCN1C(=O)CSc1nnc(-c2ccc(O)cc2)o1 (stereo not drawn),.,.,.,48.8
Cc1ccc(NC(=O)CN(C)C(=O)CSc2nnc(C3CC3)n2N)cc1,.,.,.,.
CCOc1cc(/C=N/NC(=O)c2cc(C(C)C)[nH]n2)ccc1O,.,.,.,.
O=C(N/N=C/c1cc(Br)cc(Br)c1O)c1cccnc1,.,.,.,33.2
CCOCCCNC(=O)Cn1ncc2c(C)n(Cc3ccccc3)c(C)c2c1=O,.,.,.,.
COc1ccccc1-n1c(SCC(=O)Nc2cccc(F)c2)nnc1-c1cccnc1,.,.,.,46
COc1ccccc1C(=O)Nc1nc2ccccc2s1,.,.,.,95
CCC1=Nc2cc(C(=O)NCC(OC)OC)ccc2Sc2ccc(C)cc21,.,.,.,60.4
Cc1cc(C(=O)COC(=O)c2ccc3c(c2)OCCO3)ccc1Br,.,.,.,.
O=C1C2C3C=CC(C2C(=O)N1c1ccc(F)cc1)C1C(=O)N(c2ccc(F)cc2)C(=O)C31 (stereo not drawn),.,.,.,.
COc1cc(CN2CCC(N3CCCCC3)CC2)cc(OC)c1OC,.,.,.,.
CCN1/C(=C/c2c3ccccc3cc[n+]2CC)C=Cc2ccccc21,.,.,.,89.5
Cc1cccc2c1N(C)/C(=C/c1cccc[n+]1C)C=C2,.,.,.,.
CN(C)/C=C1/C(=O)N(c2nc3ccccc3s2)N=C1c1ccccc1,.,.,.,.
O=C(O)c1cccc(-c2cnn3c(NCc4cccs4)ccnc23)c1,.,.,.,94
